Data: PubChem BioAssay
Results with a measured potency or affinity are listed apart. Inconclusive results are not listed. Active and inactive are the calls of the source. The rule behind the calls is not given here.

Assay: NIH:OVCAR-3 ovarian cancer cell cytotoxicity, dose response, PAX8 inhibitor project, plate reader, dry powder samples (AID 743044)
Settings: NIH:OVCAR-3 ovarian cancer cell viability; max activity: at 35 µM, active compounds read low unless noted; series mostly up to 50 µM

SMILES	max activity
C[C@@H]1CCCCO[C@H](CN(C)Cc2ccc(Cl)c(Cl)c2)[C@@H](C)CN([C@@H](C)CO)C(=O)c2cc(NS(=O)(=O)c3ccc(Cl)cc3)ccc2O1	-6.91% [at 4.2 µM, active compounds read low] (inactive)
C[C@@H]1CN([C@H](C)CO)C(=O)c2c(c3ccccc3n2C)-c2ccccc2CO[C@H]1CN(C)C(=O)Nc1cccc(C(F)(F)F)c1	-25.5% [at 16 µM, active compounds read low] (inactive)
C[C@@H]1CCCCO[C@H](CN(C)Cc2ccc(Cl)c(Cl)c2)[C@H](C)CN([C@@H](C)CO)C(=O)c2cc(NC(=O)Nc3ccc(F)cc3)ccc2O1	22.7% [at 8 µM, active compounds read low] (inactive)
C[C@H](CO)N1C[C@H](C)[C@H](CN(C)Cc2ccc(Cl)c(Cl)c2)Oc2c(NS(=O)(=O)c3ccc(Cl)cc3)cccc2C1=O	53.6% (inactive)
Cc1ccc(S(=O)(=O)Nc2ccc3c(c2)C(=O)N([C@H](C)CO)C[C@@H](C)[C@H](CN(C)S(=O)(=O)c2ccc(Cl)cc2)OCCCC[C@H](C)O3)cc1	-15.5% (inactive)
C[C@@H]1CN([C@H](C)CO)C(=O)c2cc(NC(=O)Nc3ccc(C(F)(F)F)cc3)ccc2O[C@@H](C)CCCCO[C@H]1CN(C)C(=O)Nc1ccc(F)cc1	-1.73% (inactive)
Cc1ccc(S(=O)(=O)Nc2ccc3c(c2)C(=O)N([C@@H](C)CO)C[C@H](C)[C@@H](CN(C)C(=O)Nc2ccc(C(F)(F)F)cc2)OCCCC[C@H](C)O3)cc1	-5.62% (inactive)
